Reference: the supplement of paper PMC12350171
Counter-ions that a name gives are not always drawn.

System: Haemophilus parainfluenzae
Experiment: growth AUC normalised to DMSO control (fraction of control); higher = less growth inhibition, active = hit call of the paper
Details: 20 µM;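 active = AUC significantly below DMSO controls by Student t-fit with adjusted P under 0.01; inactive = not significantly reduced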
Outline: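 Pathogens passaged twice anaerobically were inoculated at a starting OD578 of 0.01 into pre-reduced mGAM plates with drug at 20 μM and 1% DMSO, sealed with breathable membranes. Haemophilus parainfluenzae medium was supplemented with hemin and NAD. OD578 was read hourly for 24 h, with three biological replicates. Growth-curve AUC was computed by the trapezoidal rule up to the exponential-to-stationary transition and normalised to DMSO controls on the same plate.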

Which “growth AUC normalised to DMSO control” value does the source give for N=C(N)c1ccc(OCCCCCOc2ccc(C(=N)N)cc2)cc1 [Pentamidine isethionate] here?
The value was 0.946 (inactive).

Which “growth AUC normalised to DMSO control” value does the source give for CC[C@H]1OC(=O)[C@H](C)[C@@H](O[C@H]2C[C@@](C)(OC)[C@@H](O)[C@H](C)O2)[C@H](C)[C@@H](O[C@@H]2O[C@H](C)C[C@H](N(C)C)[C@H]2O)[C@](C)(O)C[C@@H](C)/C(=N\OCOCCOC)[C@H](C)[C@@H](O)[C@]1(C)O [Roxithromycin] here?
Its value is 0.1 (active).

For CN(C)CCCSC(=N)N [Dimaprit dihydrochloride], which “growth AUC normalised to DMSO control” value is on record?
Its value is 1.01 (inactive).

How did the “growth AUC normalised to DMSO control” value turn out when CN1Cc2c(N)cccc2C(c2ccccc2)C1 (stereo not given) [Nomifensine maleate] was run?
Its value is 0.915 (inactive).

With CCN(CCCCOC(=O)c1ccc(OC)c(OC)c1)C(C)Cc1ccc(OC)cc1 (stereo not given) [Mebeverine hydrochloride] as the compound, how does the “growth AUC normalised to DMSO control” value read?
The value was 1.03 (inactive).
